About 83,000 compounds went through this panel and 20% of them were active in at least one assay; those are over-represented in the sample as a whole.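 Method: cells in 96-well plates; compound added at one concentration; 48 h incubation; percent growth measured; values under 10 scored active.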 The source made the active and inactive calls.
Tests used:
Assay in all cases: NCI-60 one-dose screen, 48 h (100 = growth as untreated, 0 = no growth, -100 = all killed)
Details in all cases: 10 µM unless noted
[1] = test system: DU-145 prostate
[2] = test system: K-562 leukemia
[3] = test system: MALME-3M melanoma
[4] = test system: MDA-MB-231 breast
[5] = test system: RXF 393 renal
[6] = test system: SF-268 CNS
[7] = test system: SF-295 CNS
[8] = test system: UACC-257 melanoma
[9] = test system: M14 melanoma
[10] = test system: HCT-15 colon
[11] = test system: HT29 colon
[12] = test system: SNB-75 CNS
[13] = test system: SNB-19 CNS
[14] = test system: U251 CNS
[15] = test system: PC-3 prostate
[16] = test system: SK-MEL-5 melanoma
[17] = test system: UACC-62 melanoma
[18] = test system: LOX IMVI melanoma
[19] = test system: SK-MEL-28 melanoma

Measured: growth

CCC(c1ccccc1)C(CC)c1ccc(O)c(O)c1 (stereo unspecified)
inactive: [1] 100% | [2] 87% | [3] 114% | [4] 109% | [5] 106% | [6] 92.1% | [7] 106% | [8] 97.3% | [9] 96.9% | [10] 91.2% | [11] 104% | [12] 86.4% | [13] 116% | [14] 96.6% | [15] 92.7% | [16] 88.3% | [17] 81.5% | [18] 87.9% | [19] 95.4%

CC1=C(NCCN2CCCC2)C(=O)c2c(OCc3cccc(Cl)c3)cccc2C1=O
active: [8] -42.4% | [9] -72.6% | [19] -8.01%
inactive: [1] 89.9% | [2] 30.8% | [3] 53% | [4] 62.8% | [5] 73.8% | [6] 72.8% | [7] 56.9% | [10] 57.1% | [11] 26.1% | [12] 75.1% | [13] 99.4% | [14] 61.7% | [15] 69.9% | [16] 67.1% | [17] 93.7% | [18] 36.1%

CCN(C(=O)CN1CCN(c2cc3c(cc2F)c(=O)c(C(=O)O)cn3CC)CC1)c1nc(-c2ccccc2)cs1
active: [3] -5.46% | [4] 6.19% | [5] 4.13% | [7] -17.5% | [8] -9.83% | [11] 0.981% | [12] -5.25% | [13] 6.46% | [14] 6.31% | [15] 2.39% | [16] -55.6% | [17] -5% | [18] -35%
inactive: [1] 23.3% | [2] 12.3% | [6] 22.7% | [9] 18.3% | [10] 12.3%

CCC(c1ccc(O)cc1)C(CC)c1ccc(O)c(F)c1 (stereo unspecified)
inactive: [1] 97.6% | [2] 47.4% | [3] 85.2% | [4] 97.2% | [5] 92.6% | [6] 82.6% | [7] 84.9% | [8] 89% | [9] 80.5% | [10] 78.2% | [11] 102% | [12] 78.7% | [13] 125% | [14] 89.8% | [15] 72.1% | [16] 66.4% | [17] 59.4% | [18] 87.2% | [19] 78.9%

COc1ccc2nc3cc(Cl)ccc3c(N3CCN(c4nccc(Nc5ccc(Cl)cc5)n4)CC3)c2c1
inactive: [1] 75.5% | [2] 10.8% | [3] 120% | [4] 60.3% | [5] 53.1% | [6] 53.7% | [7] 84.1% | [8] 88.7% | [9] 43.4% | [10] 56.5% | [11] 69.7% | [12] 51.4% | [13] 92% | [14] 62.1% | [15] 40.3% | [16] 86.7% | [17] 81.6% | [18] 61.9% | [19] 81.8%

COc1ccc(-c2csc(NC(=O)CN3CCN(c4cc5c(cc4F)c(=O)c(C(=O)O)cn5C4CC4)CC3)n2)cc1
active: [7] -4.67% | [8] -13.4% | [11] 4.05% | [14] 7.92% | [16] -24.6% | [18] -80%
inactive: [1] 30.2% | [2] 19% | [3] 15.4% | [4] 11.9% | [5] 18.7% | [6] 29.2% | [9] 20.3% | [10] 14.6% | [12] 11.7% | [13] 16.4% | [15] 11.2% | [17] 12.1% | [19] 39.4%

C/C(=C(/c1ccc(O)cc1)c1ccc(OCCN2CCCC2)cc1)c1ccccc1
inactive: [1] 78.8% | [4] 49.6% | [5] 42.4% | [6] 63.8% | [7] 44.3% | [10] 34.6% | [12] 46.1% | [13] 73.5% | [14] 35.1% | [15] 48.1%
active: [2] 2.35% | [3] 8.05% | [8] -29.5% | [9] -53.7% | [11] -10.7% | [16] -65.8% | [17] -29.3% | [18] -50.2% | [19] -40.8%

CCOC(=O)/C=C/C(=O)[C@H](CC(C)C)NC(=O)[C@H](Cc1ccccc1)NC(=O)OCc1ccccc1
active: [2] 5.9% | [18] -82.9%
inactive: [1] 68.3% | [3] 103% | [4] 63.5% | [5] 26.8% | [6] 84.8% | [7] 99.7% | [8] 70.7% | [9] 65.6% | [10] 15.5% | [11] 57.9% | [12] 69.2% | [13] 93.7% | [14] 50.8% | [15] 68.3% | [16] 97.5% | [17] 14.4% | [19] 34.7%

CC(=O)C1=C(O)C=C2Oc3c(C(=O)/C=C/c4ccccc4)c(O)c(C)c(O)c3[C@]2(C)C1=O
inactive: [1] 57% | [2] 24.9% | [3] 74.2% | [4] 61.2% | [5] 62.9% | [6] 35.2% | [7] 19.5% | [8] 44.5% | [9] 36.1% | [10] 25.3% | [11] 32.6% | [12] 87.1% | [13] 21.6% | [15] 24.2% | [16] 10.1% | [17] 32.9% | [18] 41.4%
active: [14] 7.84%

Cc1[nH]n(-c2ccccc2)c2nc3nncc3c(-c3ccc(Cl)cc3)c12
inactive: [1] 103% | [2] 95.8% | [3] 132% | [4] 106% | [5] 107% | [6] 98.9% | [7] 105% | [8] 101% | [9] 114% | [10] 94.1% | [11] 79.7% | [12] 104% | [13] 100% | [14] 99.2% | [15] 73.1% | [16] 104% | [17] 91.5% | [18] 89% | [19] 104%

COc1cc2nc3cc([N+](=O)[O-])ccc3c(NCCCNCC(C)(C)O)c2cc1OC
inactive: [10] 21.9%
active: [1] -34.3% | [2] 0.851% | [3] -81.8% | [4] -62.5% | [5] -81.9% | [6] -57.4% | [7] -41.2% | [8] -64.2% | [9] -77.3% | [11] -52.4% | [12] -96% | [13] -26.1% | [14] -68.9% | [15] -61.8% | [16] -94.5% | [17] -76.1% | [18] -58.4% | [19] -64%

CN1CCOCCOCCOc2ccccc2NC(=O)c2nc(cnc2N)-c2ccc(cc2)S1(=O)=O
active: [8] -34.6% | [10] 1.6% | [11] 9.23%
inactive: [1] 31.1% | [2] 15.9% | [3] 55.7% | [4] 66.3% | [5] 29.9% | [6] 63.3% | [7] 57.7% | [9] 26.9% | [12] 52.1% | [13] 82.5% | [14] 54.6% | [15] 53.5% | [16] 60.5% | [17] 54.3% | [18] 30.1%

CCN(CC)CCC(=O)Nc1ccc(Cn2nnc3c2C(=O)c2nnn(Cc4ccc(NC(=O)CCN(CC)CC)cc4)c2C3=O)cc1
active: [1] -92.6% | [2] 2.02% | [3] -79.5% | [4] -5.66% | [6] -38.1% | [7] -57.2% | [8] -56.1% | [9] -16.3% | [11] -51% | [12] -92.8% | [13] -83.4% | [14] -85.1% | [15] -1.02% | [16] -96.8% | [17] -79.6% | [18] -12.6% | [19] -60.9%
inactive: [5] 19.9% | [10] 95.3%

COc1ccccc1N1CCN(CCn2c(=O)c3c(c4ccccc4n3C)n(C)c2=O)CC1
inactive: [1] 107% | [2] 100% | [3] 110% | [4] 90.4% | [5] 101% | [6] 96.2% | [7] 97.8% | [8] 90.6% | [9] 98.8% | [10] 101% | [11] 68.3% | [12] 107% | [13] 95.2% | [14] 84.2% | [15] 84.4% | [16] 95.8% | [17] 92.4% | [18] 96.3% | [19] 115%

CCOC(=O)C(Cc1cc(I)c(O)c(I)c1)NC(=O)c1ccccc1 (stereo unspecified)
inactive: [1] 109% | [2] 97.1% | [3] 99.5% | [4] 102% | [5] 99.1% | [6] 102% | [7] 101% | [8] 92.7% | [9] 99.3% | [10] 98.6% | [11] 99.9% | [12] 94.5% | [13] 99.3% | [14] 33.6% | [15] 99.1% | [16] 100% | [17] 92.2% | [18] 103% | [19] 101%

COc1cc(-c2c3c(nc4c2c(C)nn4-c2ccccc2)-c2ccccc2C(=O)C3=O)cc(OC)c1OC
inactive: [1] 92.2% | [2] 76.9% | [3] 72.4% | [4] 70.9% | [5] 83.3% | [6] 78.9% | [7] 107% | [8] 64.1% | [9] 90% | [10] 85.6% | [11] 44.7% | [12] 138% | [13] 101% | [14] 86.7% | [15] 53.1% | [16] 70.5% | [17] 86.7% | [18] 35.7% | [19] 95%

Source: PubChem BioAssay (NCI)
